# SARS PLpro yeast – qHTS of Yeast-based Assay for SARS-CoV PLP; 0.19% of 330,000 active; Potency, µM (top dose mostly 32.9 µM), for the others: at the highest dose activity, positive = growth rescue, most hits filed as activators; S. cerevisiae expressing SARS-CoV PLpro, growth rescue; note: 0% is about no effect; nearly all actives have a fitted effect of over 55% in size
# Pf growth 96h – Primary qHTS for delayed death inhibitors of the malarial parasite plastid, 96 hour incubation; P. falciparum luciferase reporter growth, 96 h; 6.9% of 320,000 active; AID 504834, 2011; Potency, µM (series often up to 28.7 µM), for inactives: top-dose activity change, negative = inhibition, actives largely listed as inhibitors; active = well fitted inhibition curve with a large enough effect; inconclusive = small, poorly fitted or top-dose-only effect, or another doubt; inactive = no such curve, though single readings can be large or run the other way; note: % is set by controls: 0 for no effect and ±100 for the full control effect
#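 Infected RBCs, 2% Hct / 0.05% parasitemia final; luciferase-reporter P. falciparum; cpd 96 h, 37 C, 5% CO2; luciferase detection reagent; luminescence.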
# NS1 function inh – qHTS Assay for Inhibitors of Influenza NS1 Protein Function | Potency, µM (doses to about 46.1 µM), without a hit: top-dose activity, positive = more growth | 0.4% of 270,000 active | AID 2326, 2010; note: actives are rising curves; nearly all actives have a fitted effect of over 50% in size
#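 Growth recovery, yeast-based: influenza A NS1 expressed in S. cerevisiae causes slow growth, and suppressors are detected by OD600. The parent strain without NS1 is used as positive control.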
# Pf growth 48h – Primary qHTS for delayed death inhibitors of the malarial parasite plastid, 48 hour incubation; Potency, µM (series often up to 28.7 µM), inactives show at the top dose activity change, negative = inhibition, actives largely listed as inhibitors; 5.9% of 310,000 active; P. falciparum luciferase growth in erythrocytes, 48 h; active = well fitted inhibition curve with a large enough effect; inconclusive = small, poorly fitted or top-dose-only effect, or another doubt; inactive = no such curve, though single readings can be large or run the other way; note: % is set by controls: 0 for no effect and ±100 for the full control effect
#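 Parasite viability was followed by luminescence of a genomically integrated firefly luciferase. Cultures held 0.1% parasitemia at 2% hematocrit (final), incubated under 5% CO2 at 37 C.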
# Active calls of the source: *; ? = inconclusive; · = not tested or not shown; [ ] = remark or other dose. In the library only some 10% were active in any assay of this set; here they are far more common. Unless noted, calls come from the whole dose curve. Potency is the fitted concentration of half-maximal effect.
SMILES,SARS PLpro yeast,Pf growth 96h,NS1 function inh,Pf growth 48h
O=C(Nc1ccc(C(=O)O)cc1)/C(=C\c1ccco1)NC(=O)c1ccc(Br)o1,-15%,13%,7%,4%
Cc1nn(C)c(C)c1S(=O)(=O)N1CCC(C(=O)NC2CCCCC2)CC1,3%,9.3µM*,-5%,5%
C/C(CC(=O)Nc1ccc(N(C)C)cc1)=N\NC(=O)C(=O)NCc1ccccc1,-2%,4.7µM*,·,25%
CCCOc1ccc(C2C(C(=O)/C=C/c3ccco3)=C(O)C(=O)N2CCN2CCOCC2)cc1OC (configuration not stated),1%,-21%,·,15%
Cc1ccc(S(=O)(=O)N2CCC(=O)N(C(COCc3ccc(Cl)cc3)Cc3ccccc3)CC2)cc1 (configuration not stated),-26%,10µM*,?,12µM*
COc1ccc(CN2CC(=O)N3[C@H]4c5ccc(OC)cc5OC[C@@H]4[C@H](c4ccccc4)[C@]3(C)C2=O)cc1,-26%,?,·,4.7µM*
Cc1ccc(CN2C3CCCC2CC(NC(=S)NCc2ccccc2)C3)cc1 (configuration not stated),2%,0%,-3%,12µM*
OC[C@@H](O)C(O[C@@H]1O[C@@H](CO)[C@H](O)[C@H](O)[C@H]1O)[C@H](O)[C@@H](O)CO (some centres not stated),·,?,·,-23%
COc1ccc(OC)c(S(=O)(=O)N2CCC(C(=O)NCc3ccc4c(c3)OCO4)CC2)c1,2%,?,-14%,-1%
CCN1C(=O)C(=O)N(CC(=O)N2CCN(c3ccccc3)CC2)C1=O,-2%,16%,·,7%
CCC(=O)Nc1ccc(NC(=O)c2cccc3c(Br)cccc23)cc1,26%,6.6µM*,-4%,16%
COC(=O)c1[nH]c2cccc(OC)c2c1NC(=O)CCN1CCC(C)CC1,1%,1.9µM*,13%,8%
O=C(CCC1CCCCC1)NCCN1C2=NC[C@H](Cc3ccccc3)N2C[C@H]1Cc1ccc(O)cc1,1%,4.7µM*,9%,?
CN(C)c1ccc(C(CNC(=O)c2ccccc2F)c2c[nH]c3ccccc23)cc1 (configuration not stated),20%,?,16%,?
COc1ccccc1C(=O)Nc1cc(Cl)ccc1O,-4%,?,-11%,?
CCc1sc(C(=O)N2CCc3cc(OC)c(OC)cc3C2CC(=O)O)cc1C (configuration not stated),3%,?,·,?
CCC(=O)Nc1ccc(NC(=O)c2cccc3ccccc23)cc1,24%,8%,-3%,1%
CCOC(=O)c1cc2c(=O)n3ccccc3nc2n(Cc2ccco2)c1=NC(=O)c1ccc(OC)cc1,0%,31%,·,9.3µM*
COc1ccccc1C(CNC(=O)c1cccc(NS(=O)(=O)c2ccc(C)c(F)c2)c1)N1CCCC1 (configuration not stated),2%,12µM*,·,13µM*
O=C1C(=C(O)c2ccccc2)C(=O)c2ccccc21,0%,-7%,-16%,?
CCOc1ccc(N2C(=O)c3cccnc3C2Nc2ccc(C)cc2)cc1 (configuration not stated),6%,1.7µM*,4%,9.3µM*
NC(N)=NCCCC(=O)O,·,·,3%,·
Cc1ccc(SCCCCN2CCNCC2)cc1,-23%,12%,12%,39%
COc1cccc(N2CCN(C(=O)CCS(=O)(=O)c3ccc4c(c3)oc(=O)n4C)CC2)c1,-5%,5.2µM*,12%,?
O=S(=O)(O)[C@@H](CO)c1ccccc1 (tested in a mixture with another compound),·,·,-8%,·
SMILES,SARS PLpro yeast,Pf growth 96h,NS1 function inh,Pf growth 48h
Cc1ccc(NC(=S)NC2CC3CCC(C2)N3Cc2ccco2)c(C)c1 (configuration not stated),-4%,?,5%,7%
CCOc1ccc(NC(=O)C(CC(=O)O)Cc2ccc(Br)cc2)cc1 (configuration not stated),0%,9.3µM*,16%,3%
N#CCCN(C(=O)COC(=O)CCNS(=O)(=O)c1ccccc1)c1ccccc1,17%,7%,·,12%
CC(=O)N[C@@H](Cc1ccc(O)cc1)C(=O)N[C@H](C(=O)N[C@@H](C)C(=O)N[C@H](C#N)CC(=O)O)C(C)C,3%,9%,·,1%
CC(C)=C[C@H]1[C@@H](C(=O)OCc2cc3c(cc2Cl)OCO3)C1(C)C,·,·,-13%,·
Cc1ccc2c(c1)c(CC(=O)Nc1ccc(F)cc1)c(C(=O)O)n2C,-8%,34%,24%,·
O=NN(CCCl)C(=O)NC1CCCCC1,·,4%,·,-9%
Clc1cccc(Cl)c1/C=N\Nc1nccs1,-12%,9.3µM*,9%,?
CCOC(=O)c1c(NC(=O)CSc2ncccn2)sc2c1CC(C)(C)NC2(C)C,?,9.3µM*,-1%,15µM*
Cc1cccc(C(=O)OC(C)CN2CCOCC2)c1 (configuration not stated),-4%,9.3µM*,·,6%
O=C(CSc1nnc(COc2ccccc2)n1Cc1ccco1)c1ccc(F)cc1,-4%,13µM*,-10%,12µM*
O=C(Oc1ccc(N(C(=O)c2ccncc2)S(=O)(=O)c2ccc(Cl)cc2)cc1)c1ccncc1,-1%,2.6µM*,-72%,10%
O=C(CNc1ccccc1)N/N=C/c1cn(-c2ccccc2)nc1-c1ccccc1,6%,?,22%,12µM*
CCCC(=O)Nc1sc2c(c1C#N)CC(C)(C)NC2(C)C,11%,2.1µM*,-4%,11%
Cc1ccc(OCCN2C(=O)C(=O)c3cccc(C)c32)cc1,1%,-1%,-4%,2%
COc1ccc(C(=O)NC(=S)NC(C)C)cc1Br,18%,?,-7%,-3%
Cc1ccc(Cl)cc1NC(=O)c1ccccc1OCC(=O)Nc1ccc(Cl)cc1,22%,9.3µM*,5%,?
CS(=O)(=O)N(Cc1ccccc1)c1ccccc1C(=O)Nc1ccccc1C(=O)NCc1ccco1,1%,?,-7%,·
Nc1nc2c(C(=O)NCc3cccs3)nnn2c2cccc(Cl)c12,·,·,3%,·
CC(=O)Nc1ccc(NC(=O)c2ccc(S(=O)(=O)N(C)c3ccccc3)cc2)cc1,0%,?,·,13µM*
Cc1ccc(Nc2nc3nonc3[nH]c2=O)cc1C,-22%,5.2µM*,-96%,46%
CCN(C(=O)CSc1nnc(-c2cccs2)n1CC)C1CCS(=O)(=O)C1 (configuration not stated),0%,-2%,2%,-2%
COc1cc2c(cc1OC)C(CCN)=NCC2,·,·,2%,·
